IL-1B inflam inh = inhibitors of inflammasome signaling (IL-1 beta secretion) | activity change, % at 57.5 µM | actives 4.7% (n = 360,000) | THP-1 LPS/ATP IL-1B secretion, AlphaLISA, 16 h; active compounds read low; in the data active = activity change below about -50%; inconclusive = mostly about -30% to -49%
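THP-1 cells pretreated 1 hr with compounds (up to 57.5 uM final), then stimulated with LPS (250 ng/mL final) plus ATP (1.25 mM final); secreted IL-1B measured by AlphaLISA after 16 hr, decreased signal indicating inhibition.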
HT1080NT lethal = kills 2HG-producing HT-1080-NT fibrosarcoma cells | HT-1080-NT fibrosarcoma viability, CellTiter-Glo ATP luminescence, 48 h | Potency, µM (titrated, usually from 46.1 µM), for inactives: at the highest dose activity, negative = less viability, most hits filed as cytotoxic | actives 1.6% (n = 360,000) | AID 686970;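 note: NT is the 2HG producing partner of a matched IDH1 knockdown line; potency is the fitted concentration of half-maximal effect; 0% = DMSO-treated cells and -100% = media-only wells without cells; nearly all actives have a fitted effect of over 55% in size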
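Viability by CellTiter-Glo luminescence after 48 h compound exposure at 37C of HT-1080-NT cells (750/well, RPMI, 5% FBS). % activity scaled between DMSO wells and medium-only wells, then curve-fitted and categorized by curve class.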
DT40 TDP1 no CPT = qHTS for Inhibitors of human tyrosyl-DNA phosphodiesterase 1 (TDP1): qHTS in cells in absence of CPT. DT40 Tdp1-/- hTDP1 cells, no CPT, ATP luminescence, 48 h. Potency, µM (top dose mostly 46.2 µM), for the others: top-dose activity change, negative = growth inhibition, most hits filed as inhibitors. actives 15% (n = 420,000). AID 686978, 2013; note: potency is the fitted concentration of half-maximal effect; nearly all actives have a fitted effect of over 55% in size
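Readout: luminescence from CellTiter-Glo after 30 min in the dark at RT. Cells: DT40 Tdp1-/- with stable hTDP1, 400/well. Exposure: compounds alone, ≥48 hr, 37 °C.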
ALOX12 inh = blocks human arachidonate 12S-lipoxygenase | P18054 | purified 12hLO, xylenol orange hydroperoxide absorbance | Potency, µM (series often up to 108 µM), inactives show at the top dose activity change, negative = inhibition, usual class: inhibitors | actives 1.1% (n = 580,000) | AID 1671190; note: potency is the fitted concentration of half-maximal effect
Target sequence (P18054 whole entry, looked up): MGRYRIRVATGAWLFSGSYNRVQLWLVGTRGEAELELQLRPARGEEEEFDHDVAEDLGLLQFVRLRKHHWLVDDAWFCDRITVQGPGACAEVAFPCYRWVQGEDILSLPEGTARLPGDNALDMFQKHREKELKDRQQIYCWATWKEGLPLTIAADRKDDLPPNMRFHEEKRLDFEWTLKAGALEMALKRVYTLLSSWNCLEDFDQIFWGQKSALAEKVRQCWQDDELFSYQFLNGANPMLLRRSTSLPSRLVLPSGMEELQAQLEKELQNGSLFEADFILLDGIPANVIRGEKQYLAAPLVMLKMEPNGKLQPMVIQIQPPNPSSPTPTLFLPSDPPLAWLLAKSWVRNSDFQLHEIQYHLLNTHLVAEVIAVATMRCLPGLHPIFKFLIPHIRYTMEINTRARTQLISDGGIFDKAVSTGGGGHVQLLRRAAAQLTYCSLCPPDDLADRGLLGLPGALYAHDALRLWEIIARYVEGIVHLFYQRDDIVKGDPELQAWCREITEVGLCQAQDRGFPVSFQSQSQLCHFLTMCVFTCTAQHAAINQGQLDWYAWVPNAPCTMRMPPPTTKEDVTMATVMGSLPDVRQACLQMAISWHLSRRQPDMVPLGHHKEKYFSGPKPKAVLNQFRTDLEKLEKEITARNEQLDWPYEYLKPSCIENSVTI
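Hydroperoxide product was detected by ferrous iron/xylenol orange as the 573 to 405 nm absorbance ratio. Arachidonic acid at 40 uM (final) was turned over for 30 min at room temperature by 150 nM human 12hLO, pH 7.0 Hepes buffer, after 15 min compound preincubation.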
HT1080 IDH1KD tx = toxicity to HT-1080 IDH1 knockdown cells (counter line); HT-1080 IDH1 knockdown viability, ATP luminescence, 48 h; Potency, µM (top dose mostly 46.1 µM), for the others: top-dose activity, negative = toxicity, hits mostly cytotoxic; actives 2% (n = 360,000); AID 686971;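 note: potency is the fitted concentration of half-maximal effect; 0% = DMSO wells and -100% = cell-free medium wells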
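In this qHTS, HT-1080 cells depleted of IDH1 are exposed for 48 h at 37 °C to compound titrations. Toxicity is scored from CellTiter-Glo luminescence, with DMSO as full viability and medium alone as none.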
TDP1 cell CPT = growth inhibition of DT40 Tdp1-/-;hTDP1 cells with camptothecin (screen for TDP1 inhibitors). chicken DT40 Tdp1-/-;hTDP1 cells + 20 nM CPT, ATP luminescence, 48 h. Potency, µM (doses to about 46.2 µM), for inactives: top-dose activity change, negative = growth inhibition, actives largely listed as inhibitors. actives 12% (n = 420,000); note: potency is the fitted concentration of half-maximal effect; nearly all actives have a fitted effect of over 55% in size
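Chicken DT40 Tdp1-/- cells stably complemented with human TDP1 were seeded at 400 cells/well in medium containing 20 nM camptothecin, exposed to pin-transferred compounds, and grown at 37 °C for at least 48 hr. Viability was read as ATP luminescence.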
An asterisk follows results filed as active; ? = inconclusive; . = not tested or not shown; [ ] = another dose, or the depositor's remark. The full list was thinned out, with hits kept by preference. Unless noted, calls come from the whole dose curve; as a rule, active = well fitted curve in the direction sought with a large enough effect; inconclusive = small, poorly fitted or top-dose-only effect, or another doubt; inactive = no such curve, though single readings can be large; an effect the other way counts as inactive or inconclusive. Unless noted, % is set by controls: 0 for no effect and ±100 for the full control effect.

SMILES	IL-1B inflam inh	HT1080NT lethal	DT40 TDP1 no CPT	ALOX12 inh	HT1080 IDH1KD tx	TDP1 cell CPT
N#Cc1ccc(C(=O)NCC(c2ccco2)N2CCCC2)cc1 (stereo not drawn)	30	14%	-6%	26%	22%	-6%
CC(C)c1onc(C(=O)N2CCCCC2)c1[N+](=O)[O-]	-65*	0%	?	0%	0%	-19%
CCN(C(=O)c1cc2cc3ccc(C)cc3nc2o1)c1ccc(OC)cc1	-52*	?	?	?	3%	-15%
CS(=O)(=O)N1CCc2cc(C(=O)Nc3ccc(Cl)c(C(F)(F)F)c3)ccc21	.	.	8.2µM*	-16%	.	18µM*
CCc1ccc2[nH]c(=O)c(CN(CCN(C)C)C(=O)Nc3ccccc3)cc2c1	-59*	?	?	10%	?	?
CN(C)Cc1nc2ccccc2c(=O)n1Cc1nc(-c2cc3ccccc3o2)cs1	32	-13%	18µM*	19%	?	?
COCCCNCc1cc(=O)oc2ccc3ccccc3c12	.	.	.	41%	.	.
CS(=O)(=O)N1CCCC(C(=O)NC2CCN(Cc3ccccc3)CC2)CCNC(=O)CC1 (stereo not drawn)	.	.	.	37%	.	.
NC1CC1c1ccc2ccccc2c1 (stereo not drawn)	.	.	.	10%	.	.
Cc1ccc(C)c(Nc2cc(C)nc3ccccc23)c1	-70*	-10%	16µM*	0%	?	15µM*
COc1ccccc1CNC(=O)c1cc(C)nn1-c1ccccc1	1	5%	12%	0%	6%	2%
NC(N)=NCCNS(=O)(=O)c1cccc2cnccc12	.	.	-6%	9%	.	0%
CCN1CC(c2ccccc2)CC2(CCN(C(=O)COC)CC2)C1 (stereo not drawn)	.	.	.	7%	.	.
NC(COCc1ccccc1)c1csc(Nc2ccc(C(=O)c3ccccc3)cc2)n1 (stereo not drawn)	-66*	18µM*	?	-26%	?	15µM*
O=C(CCc1c[nH]c2ccccc12)OCC(=O)N1CCCC1=O	.	.	.	-30%	.	.
CCOC(=O)C1=C(C)N=C2SCCC(=O)N2[C@@H]1c1cccs1	15	6%	-23%	87%	-9%	11%
CCC1CCc2sc(C(=O)N(C)CC(=O)Nc3cccc(OC)c3)cc2C1 (stereo not drawn)	0	-1%	?	199%	1%	?
Cc1cccc(NC(=S)NNC(=O)c2ccccc2OC(F)F)c1	-4	3%	29µM*	1%	-3%	23µM*
O=C(CC1(O)C(=O)N(CCc2ccccc2)c2ccccc21)c1ccco1 (stereo not drawn)	15	23%	2.9µM*	350%	18%	5.8µM*
O=C(NCCN1CCN(c2cccc(Cl)c2)CC1)Nc1ccccc1C(F)(F)F	.	.	18µM*	1%	.	?
CCOC(=O)CCNC(=O)N1CCCCCC1c1ccc(C)s1 (stereo not drawn)	.	.	.	5%	.	.
O=C(CN1C2=NCCN2c2ccccc21)c1ccc(Br)cc1	-25	-26%	?	0%	-15%	?
O=C(O)CCCn1c(=S)[nH]c2c(sc3ccc([N+](=O)[O-])cc32)c1=O	-14	14%	10%	18µM*	14%	6%
Cn1nc(CC2CCN(c3cc(N)ncn3)CC2)n(-c2ccccc2)c1=O	.	.	.	15%	.	.

Screening data deposited in PubChem by National Center for Advancing Translational Sciences (NCATS).
